Bioassay records from PubChem BioAssay.
This excerpt belongs to a sample that is enriched for hits.
Shiga toxin inh = A qHTS for Small Molecule Inhibitors of Shiga Toxin; Vero cells, Shiga toxin protein synthesis inhibition reporter; inhibition, % at 38.7 µM; 9.2% of 290,000 active; AID 2315, 2010; in the data active = inhibition mostly above about 28%, no sharp cut-off; inactive = mostly below about 43%; note: 0% is about no effect
Giardia FBPA inh = qHTS Assay for Inhibitors of Fructose-1,6-bisphosphate Aldolase from Giardia Lamblia; Potency, µM (doses to about 59.6 µM), for inactives: at the top dose activity, negative = inhibition, most hits filed as inhibitors; AID 2451, 2010; A8B2U2; 0.71% of 290,000 active; purified Giardia FBPA; note: potency is the fitted concentration of half-maximal effect; % is set by controls: 0 for no effect and ±100 for the full control effect; nearly all actives have a fitted effect of over 55% in size
Target sequence (A8B2U2 whole entry, looked up): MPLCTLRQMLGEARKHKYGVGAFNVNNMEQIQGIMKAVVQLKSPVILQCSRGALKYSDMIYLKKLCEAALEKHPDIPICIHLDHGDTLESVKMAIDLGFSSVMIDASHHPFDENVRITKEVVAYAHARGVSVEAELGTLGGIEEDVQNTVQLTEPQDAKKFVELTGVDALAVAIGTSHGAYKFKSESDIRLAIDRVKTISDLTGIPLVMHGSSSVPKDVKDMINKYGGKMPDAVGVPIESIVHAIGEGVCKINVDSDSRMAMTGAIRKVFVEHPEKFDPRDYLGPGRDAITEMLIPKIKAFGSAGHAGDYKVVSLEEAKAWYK
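40 nM FBPA preincubated 10 min at RT with compound (up to 57.5 uM final), then substrate plus GAPDH/TPI/NAD/arsenate coupling and diaphorase/resazurin added. Fluorescence read after 20 min at RT, 525/598 nm.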
RE007 growth inh = qHTS Assay for Inhibitors of the HIV-1 protein Vpr. S. pombe RE007 Vpr strain, BacTiter-Glo ATP luminescence, 24 h. Potency, µM (series often up to 92.2 µM), for the others: at the top dose activity change, negative = less growth, actives largely listed as inhibitors. 0.21% of 360,000 active. AID 651644, 2012; active = well fitted falling curve with a large enough effect; inconclusive = small, poorly fitted or top-dose-only effect; inactive = no such curve, though single readings can be large or run the other way; note: potency is the fitted concentration of half-maximal effect; % is set by controls: 0 for no effect and ±100 for the full control effect; nearly all actives have a fitted effect of over 50% in size
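Fission yeast strain RE007, carrying one chromosomally integrated HIV-1 vpr copy, was seeded at OD 0.01 in PMG+AL medium with 23 nL pinned compound. After 24 h at 30 °C and 99% humidity, viability was read by BacTiter-Glo luminescence.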
Cycloheximide cs = Cycloheximide Counterscreen for Small Molecule Inhibitors of Shiga Toxin | cell reporter, cycloheximide protein synthesis inhibition counterscreen | max response, % | 12% of 300,000 active; in the data active = max response mostly above about 13%, no sharp cut-off; inactive = mostly below about 14%; note: read at 38.3 µM for the half of the compounds with a filed dose; 0% is about no effect
TbPYK inhibitor = qHTS of Trypanosoma Brucei Inhibitors; TbPYK enzyme, Kinase-Glo Plus ATP luminescence, 45 min; pyruvate kinase (Trypanosoma brucei), Q57TT1; 0.12% of 410,000 active; AID 624173, 2012; Potency, µM (doses to about 76.8 µM), for inactives: at the highest dose activity, negative = inhibition, actives largely listed as inhibitors; note: potency is the fitted concentration of half-maximal effect; % is set by controls: 0 for no effect and ±100 for the full control effect; nearly all actives have a fitted effect of over 50% in size
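ADP (130 uM final) triggers the TbPYK reaction after compound addition; incubation is 45 min at room temperature. Kinase-Glo Plus is then added and luminescence imaged. Normalized data are fitted to concentration-effect curves.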
LmPK inh = qHTS Assay for Inhibitors of Leishmania Mexicana Pyruvate Kinase (LmPK) | Potency, µM (doses to about 57.5 µM), inactives show at the highest dose activity change, negative = inhibition, actives largely listed as inhibitors | purified LmPK, Kinase-Glo ATP luminescence, 1 h | 0.37% of 290,000 active | AID 1721, 2009; note: potency is the fitted concentration of half-maximal effect; % is set by controls: 0 for no effect and ±100 for the full control effect
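In 50 mM imidazole pH 7.2 with 7 mM MgCl2, LmPK (0.1 nM) turned over PEP (0.5 mM) and ADP (0.1 mM) for 1 h at room temperature. Luciferase read-out of ATP.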
* marks the source's active call; other numbers are inactive results. Unless noted, calls come from the whole dose curve; as a rule, active = well fitted curve in the direction sought with a large enough effect; inconclusive = small, poorly fitted or top-dose-only effect, or another doubt; inactive = no such curve, though single readings can be large; an effect the other way counts as inactive or inconclusive.

What do the screens show for `CC(C)Cn1c(=O)c2ccccc2n2c(CCC(=O)NC(C)c3ccccc3)nnc12` (configuration not stated)?
TbPYK inhibitor: -4%

What do the screens show for `COc1ccc(OC(=O)N2CCOCC2)cc1`?
Shiga toxin inh: 1; Giardia FBPA inh: 9%; RE007 growth inh: 0%; Cycloheximide cs: 2; TbPYK inhibitor: -9%; LmPK inh: -1%

Results for O=C(Nc1cccc2nsnc12)c1ccc(F)cc1 ?
Shiga toxin inh: 50*; Giardia FBPA inh: -27%; RE007 growth inh: -29%; Cycloheximide cs: 30*; TbPYK inhibitor: -9%; LmPK inh: -1%

What do the screens show for `O=C(NCCc1ccc(F)cc1)c1ccncc1`?
Shiga toxin inh: 87*; RE007 growth inh: 11%; Cycloheximide cs: 16*; TbPYK inhibitor: -6%; LmPK inh: -1%

How did COc1ccc(NC(=O)Nc2ccc(F)cc2F)c(C)c1 do in these assays?
Shiga toxin inh: 20; Giardia FBPA inh: -15%; RE007 growth inh: -3%; Cycloheximide cs: 35*; TbPYK inhibitor: 10%; LmPK inh: -4%

Results for CC(=O)n1cc(/C=N/NC(=O)c2cccc(O)c2)c2ccccc21 ?
Shiga toxin inh: 59*; Giardia FBPA inh: 7%; RE007 growth inh: -6%; Cycloheximide cs: 36*; TbPYK inhibitor: 1%; LmPK inh: -3%

What do the screens show for `COc1cccc(/C=C/C(=O)c2c(O)cc(C)oc2=O)c1O`?
Shiga toxin inh: 97; Giardia FBPA inh: -19%; RE007 growth inh: -28%; Cycloheximide cs: 23; TbPYK inhibitor: -5%; LmPK inh: 4%

How did C[C@]12c3[nH]c4cc(-c5ccco5)ccc4c3CCN1C(=O)[C@@H](CC(=O)NCc1ccco1)C[C@@H]2C(=O)N1CCCCC1 do in these assays?
RE007 growth inh: 9%; TbPYK inhibitor: -8%

What do the screens show for `c1cncc(CN=C2Nc3ccccc3CS2)c1`?
Shiga toxin inh: 51; Giardia FBPA inh: 3%; RE007 growth inh: 1%; Cycloheximide cs: 16; TbPYK inhibitor: -1%; LmPK inh: 14%

Results for O=C1CC(=O)N(c2ccccc2)C(=O)N1 ?
RE007 growth inh: 4%; TbPYK inhibitor: -4%

How did COC(=O)C1=C(C)NC(=O)/C1=C\c1cc(C)n(-c2ccc(F)cc2)c1C do in these assays?
Shiga toxin inh: -10; Giardia FBPA inh: inconclusive; RE007 growth inh: -17%; Cycloheximide cs: -3; TbPYK inhibitor: 1%; LmPK inh: -1%

What do the screens show for `O=c1c2c3c(sc2nc(NCCO)n1Cc1ccco1)CCCCC3`?
Shiga toxin inh: 19; Giardia FBPA inh: 0%; RE007 growth inh: -2%; Cycloheximide cs: 14*; TbPYK inhibitor: 0%; LmPK inh: 3%

How did Clc1ccc(OCCn2cnc(Cl)c2Cl)cc1 do in these assays?
Shiga toxin inh: 24; Giardia FBPA inh: 2%; RE007 growth inh: 32%; Cycloheximide cs: -2; TbPYK inhibitor: -10%; LmPK inh: 1%

How did Cc1sc(NC(=O)C2CCCO2)c(C#N)c1C (configuration not stated) do in these assays?
Shiga toxin inh: 23; Giardia FBPA inh: -25%; RE007 growth inh: 2%; Cycloheximide cs: 15*; TbPYK inhibitor: -7%; LmPK inh: -10%

How did O=C1CCCc2c1cc(-c1ccccc1)n2-c1ccc(O)cc1 do in these assays?
Shiga toxin inh: 4; Giardia FBPA inh: 8%; RE007 growth inh: 16%; Cycloheximide cs: -2; TbPYK inhibitor: 4%; LmPK inh: -2%

How did CC1CCCC(C)N1CCCNC(=O)c1ccc2nc(N3CCCCC3)sc2c1 (configuration not stated) do in these assays?
Shiga toxin inh: 59*; Giardia FBPA inh: 7%; RE007 growth inh: -16%; Cycloheximide cs: 18*; TbPYK inhibitor: -3%; LmPK inh: -6%

How did Cc1ccc(CN=C2Nc3ccccc3CS2)cc1 do in these assays?
Shiga toxin inh: 82*; Giardia FBPA inh: 4%; RE007 growth inh: -20%; Cycloheximide cs: 34*; TbPYK inhibitor: -6%; LmPK inh: inconclusive

What do the screens show for `O=C(N/N=C/c1ccccc1Cl)c1n[nH]c2c1CCCC2`?
Shiga toxin inh: 54*; Giardia FBPA inh: 5%; RE007 growth inh: -10%; Cycloheximide cs: 92*; TbPYK inhibitor: inconclusive; LmPK inh: inconclusive

Results for COc1ccc(/C=N/Nc2cc(C)nc(N)n2)cc1 ?
Shiga toxin inh: 67*; Giardia FBPA inh: -14%; RE007 growth inh: 5%; Cycloheximide cs: 32*; TbPYK inhibitor: 0%; LmPK inh: 4%

Results for O=C(Cc1ccccc1)NCc1ccncc1 ?
Shiga toxin inh: 67*; Giardia FBPA inh: -1%; RE007 growth inh: -10%; Cycloheximide cs: 42*; TbPYK inhibitor: -7%; LmPK inh: 6%

How did Cc1[nH]c2ccc(C(=O)NC3CCC(C)CC3)cc2c1C (configuration not stated) do in these assays?
Shiga toxin inh: 58*; Giardia FBPA inh: -3%; RE007 growth inh: -18%; Cycloheximide cs: 26*; TbPYK inhibitor: 1%; LmPK inh: 2%

What do the screens show for `Cc1ccc(N(C)S(=O)(=O)c2c(C)noc2/C=C/N(C)C)cc1`?
Shiga toxin inh: -8; Giardia FBPA inh: 9%; RE007 growth inh: -2%; Cycloheximide cs: 1; TbPYK inhibitor: 2%; LmPK inh: 4%

What do the screens show for `CN(CCC1CCOCC1)C(=O)c1cc(COc2c(F)cccc2F)on1`?
Shiga toxin inh: 23; RE007 growth inh: -7%; Cycloheximide cs: 27*; TbPYK inhibitor: -6%; LmPK inh: 2%

Results for COc1ccc(N(CC(=O)NCc2cccs2)S(=O)(=O)c2ccc(C(C)=O)cc2)cc1 ?
RE007 growth inh: -7%; TbPYK inhibitor: -11%

What do the screens show for `c1ccc2oc(-c3ccn[nH]3)cc2c1`?
Shiga toxin inh: 90*; Giardia FBPA inh: -7%; RE007 growth inh: -6%; Cycloheximide cs: 39*; TbPYK inhibitor: -6%; LmPK inh: -2%

Results for CN(CC1COCCO1)C(=O)c1cc(COc2c(F)cccc2F)on1 (configuration not stated) ?
Shiga toxin inh: 53*; Giardia FBPA inh: 4%; RE007 growth inh: -29%; Cycloheximide cs: 27*; TbPYK inhibitor: 2%; LmPK inh: 6%

How did Cc1nc(CN(C)C(=O)c2cc(COc3c(F)cccc3F)on2)cs1 do in these assays?
Shiga toxin inh: 13; Giardia FBPA inh: -1%; RE007 growth inh: -5%; Cycloheximide cs: 10; TbPYK inhibitor: -7%; LmPK inh: 0%

What do the screens show for `COc1ccc(/C=C/C(=O)c2cccs2)c(OC)c1`?
Giardia FBPA inh: -1%

Results for CC(=O)c1ccc(NC(=O)c2cnsn2)cc1 ?
Shiga toxin inh: 82*; Giardia FBPA inh: 1%; RE007 growth inh: -18%; Cycloheximide cs: 31*; TbPYK inhibitor: -10%; LmPK inh: -20%

What do the screens show for `COC(=O)c1ccc(C(=O)OCc2nc3cc4ccccc4cc3[nH]2)cc1`?
Shiga toxin inh: 14*; Giardia FBPA inh: 2%; RE007 growth inh: 1%; Cycloheximide cs: 29*; TbPYK inhibitor: 0%; LmPK inh: 5%
